# Measured values reported in PMC7862700, “An all-to-all approach to the identification of sequence-specific readers for epigenetic DNA modifications on cytosine”.
# Experiments:
# Test in all cases: DAPPL (digital affinity profiling via proximity ligation, sequencing); 10 mM Tris-HCl pH 7.5, 50 mM NaCl, 1 mM DTT, 4% glycerol, room temperature, 30 min; GST-TFs on glutathione beads, 16-mer random dsDNA library, 0.1% formaldehyde crosslink after washing; high values mean tight binding
# FLI1 = biological target: T1, FLI1 (Homo sapiens, UniProt Q01543 1-452); conditions: protein: recombinant; tags: N-terminal GST; dsDNA, one strand shown
# T1 sequence: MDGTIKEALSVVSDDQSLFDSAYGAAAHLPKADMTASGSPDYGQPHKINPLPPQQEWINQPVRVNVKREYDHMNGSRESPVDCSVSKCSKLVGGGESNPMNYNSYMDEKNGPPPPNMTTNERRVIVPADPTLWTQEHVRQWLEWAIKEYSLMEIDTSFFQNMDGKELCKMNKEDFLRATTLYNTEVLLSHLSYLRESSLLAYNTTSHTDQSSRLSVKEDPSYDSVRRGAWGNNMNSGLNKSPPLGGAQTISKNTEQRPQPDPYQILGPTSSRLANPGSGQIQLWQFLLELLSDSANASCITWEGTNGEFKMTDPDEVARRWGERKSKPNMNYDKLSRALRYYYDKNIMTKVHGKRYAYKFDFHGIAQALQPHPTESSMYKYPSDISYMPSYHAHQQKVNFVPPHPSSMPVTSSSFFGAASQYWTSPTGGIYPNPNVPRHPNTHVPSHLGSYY
# How it was run: (§1)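 GST fusions of human transcription factors were expressed in yeast and captured with glutathione beads. Once given DNA barcodes and pooled alongside a tag-only sample, they were incubated for 30 min at room temperature with 200 nmole of a random double-stranded 16-mer DNA library in Tris/NaCl/DTT/glycerol buffer, then washed, crosslinked (0.1% formaldehyde), proximity-ligated, PCR-amplified and sequenced on an Illumina NextSeq500. The binding signal of each hexamer is its read frequency for a factor divided by its frequency for the tag-only sample.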
# ELK1 = biological target: T2, ELK1 (Homo sapiens, UniProt P19419 1-428); conditions: protein: recombinant; tags: N-terminal GST; dsDNA, one strand shown
# T2 sequence: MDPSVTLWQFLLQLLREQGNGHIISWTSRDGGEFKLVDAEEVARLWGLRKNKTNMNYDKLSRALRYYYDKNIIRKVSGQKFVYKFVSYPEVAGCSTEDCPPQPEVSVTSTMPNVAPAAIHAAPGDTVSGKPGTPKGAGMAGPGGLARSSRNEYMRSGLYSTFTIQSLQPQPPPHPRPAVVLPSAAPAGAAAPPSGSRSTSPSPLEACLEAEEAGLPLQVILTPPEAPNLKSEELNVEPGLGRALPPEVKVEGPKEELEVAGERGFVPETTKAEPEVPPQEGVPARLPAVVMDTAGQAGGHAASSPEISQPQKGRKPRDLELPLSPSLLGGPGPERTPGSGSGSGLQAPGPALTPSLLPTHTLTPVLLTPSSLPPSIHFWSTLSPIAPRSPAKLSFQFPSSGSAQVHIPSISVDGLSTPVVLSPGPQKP
# How it was run: as §1
# GABPA = biological target: T3, GABPA (Homo sapiens, UniProt Q06546 1-454); conditions: protein: recombinant; tags: N-terminal GST; dsDNA, one strand shown
# T3 sequence: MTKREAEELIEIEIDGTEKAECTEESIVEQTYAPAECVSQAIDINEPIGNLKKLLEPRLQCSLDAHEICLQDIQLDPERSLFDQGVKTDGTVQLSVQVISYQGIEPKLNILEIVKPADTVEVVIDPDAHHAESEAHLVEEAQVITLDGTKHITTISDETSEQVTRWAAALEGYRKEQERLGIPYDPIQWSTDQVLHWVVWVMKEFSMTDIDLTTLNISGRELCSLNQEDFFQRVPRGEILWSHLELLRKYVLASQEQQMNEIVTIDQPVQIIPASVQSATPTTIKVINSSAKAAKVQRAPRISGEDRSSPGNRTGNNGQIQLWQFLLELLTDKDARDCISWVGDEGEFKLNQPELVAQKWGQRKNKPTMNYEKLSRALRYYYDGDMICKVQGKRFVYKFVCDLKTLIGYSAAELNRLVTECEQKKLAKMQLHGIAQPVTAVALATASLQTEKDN
# How it was run: as §1
# ERG = biological target: T4, ERG (Homo sapiens, UniProt P11308 1-479); conditions: protein: recombinant; tags: N-terminal GST; dsDNA, one strand shown
# T4 sequence: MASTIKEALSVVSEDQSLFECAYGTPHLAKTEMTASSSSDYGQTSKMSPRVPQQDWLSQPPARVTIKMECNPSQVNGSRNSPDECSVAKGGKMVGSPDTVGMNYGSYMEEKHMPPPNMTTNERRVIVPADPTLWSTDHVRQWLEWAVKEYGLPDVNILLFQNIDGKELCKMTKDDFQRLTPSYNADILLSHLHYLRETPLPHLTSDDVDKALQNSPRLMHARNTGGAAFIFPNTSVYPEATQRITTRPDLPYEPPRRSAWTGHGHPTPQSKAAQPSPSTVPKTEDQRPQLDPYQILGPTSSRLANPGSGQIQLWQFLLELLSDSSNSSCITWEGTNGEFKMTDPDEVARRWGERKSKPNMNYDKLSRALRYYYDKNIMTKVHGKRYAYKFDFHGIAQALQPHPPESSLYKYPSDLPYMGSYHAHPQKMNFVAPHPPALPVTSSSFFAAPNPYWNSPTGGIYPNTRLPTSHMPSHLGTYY
# How it was run: as §1
# ELF1 = ELF1 (Homo sapiens, UniProt P32519 1-619); conditions: protein: recombinant; tags: N-terminal GST; dsDNA, one strand shown
# How it was run: as §1
# EHF = biological target: T5, EHF (Homo sapiens, UniProt Q9NZC4 1-300); conditions: protein: recombinant; tags: N-terminal GST; dsDNA, one strand shown
# T5 sequence: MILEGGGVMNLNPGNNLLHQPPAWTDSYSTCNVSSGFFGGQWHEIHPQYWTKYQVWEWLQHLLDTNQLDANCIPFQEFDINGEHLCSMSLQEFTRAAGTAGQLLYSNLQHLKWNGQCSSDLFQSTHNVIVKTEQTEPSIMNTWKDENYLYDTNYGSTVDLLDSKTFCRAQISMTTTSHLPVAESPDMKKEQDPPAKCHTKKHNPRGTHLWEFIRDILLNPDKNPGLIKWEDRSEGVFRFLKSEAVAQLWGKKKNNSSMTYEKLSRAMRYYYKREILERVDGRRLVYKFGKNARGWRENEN
# How it was run: as §1
# SPI1 = SPI1 (Homo sapiens, UniProt P17947 1-270); conditions: protein: recombinant; tags: N-terminal GST; dsDNA, one strand shown
# How it was run: as §1
# SPIB = SPIB (Homo sapiens, UniProt Q01892 1-262); conditions: protein: recombinant; tags: N-terminal GST; dsDNA, one strand shown
# How it was run: as §1
# ELK3 = biological target: T6, ELK3 (Homo sapiens, UniProt P41970 1-407); conditions: protein: recombinant; tags: N-terminal GST; dsDNA, one strand shown
# T6 sequence: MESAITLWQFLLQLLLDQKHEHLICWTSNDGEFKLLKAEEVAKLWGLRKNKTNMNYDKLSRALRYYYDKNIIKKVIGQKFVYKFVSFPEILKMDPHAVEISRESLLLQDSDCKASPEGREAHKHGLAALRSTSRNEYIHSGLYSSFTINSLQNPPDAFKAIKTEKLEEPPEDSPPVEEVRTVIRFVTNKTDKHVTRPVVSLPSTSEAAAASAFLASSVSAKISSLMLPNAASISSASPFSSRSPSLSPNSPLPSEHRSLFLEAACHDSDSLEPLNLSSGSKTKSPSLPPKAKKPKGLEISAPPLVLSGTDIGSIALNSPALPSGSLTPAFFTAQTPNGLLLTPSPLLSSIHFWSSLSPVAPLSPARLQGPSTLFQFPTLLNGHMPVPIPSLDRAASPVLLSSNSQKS
# How it was run: as §1
# FEV = biological target: T7, FEV (Homo sapiens, UniProt Q99581 1-238); conditions: protein: recombinant; tags: N-terminal GST; dsDNA, one strand shown
# T7 sequence: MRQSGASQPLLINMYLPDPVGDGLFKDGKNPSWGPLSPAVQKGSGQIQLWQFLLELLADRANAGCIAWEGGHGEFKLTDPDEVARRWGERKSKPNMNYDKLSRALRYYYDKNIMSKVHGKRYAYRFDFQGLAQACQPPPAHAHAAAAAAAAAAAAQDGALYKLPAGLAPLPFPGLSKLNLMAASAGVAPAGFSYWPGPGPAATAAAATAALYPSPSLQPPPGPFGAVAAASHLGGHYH
# How it was run: as §1
# ETV5 = ETV5 (Homo sapiens, UniProt P41161 1-510); conditions: protein: recombinant; tags: N-terminal GST; dsDNA, one strand shown
# How it was run: as §1
# HSF1 = HSF1 (Homo sapiens, UniProt Q00613 1-529); conditions: protein: recombinant; tags: N-terminal GST; chain copies: 3; dsDNA, one strand shown
# How it was run: as §1
# SPIC = biological target: T8, SPIC (Homo sapiens, UniProt Q8N5J4 1-248); conditions: protein: recombinant; tags: N-terminal GST; dsDNA, one strand shown
# T8 sequence: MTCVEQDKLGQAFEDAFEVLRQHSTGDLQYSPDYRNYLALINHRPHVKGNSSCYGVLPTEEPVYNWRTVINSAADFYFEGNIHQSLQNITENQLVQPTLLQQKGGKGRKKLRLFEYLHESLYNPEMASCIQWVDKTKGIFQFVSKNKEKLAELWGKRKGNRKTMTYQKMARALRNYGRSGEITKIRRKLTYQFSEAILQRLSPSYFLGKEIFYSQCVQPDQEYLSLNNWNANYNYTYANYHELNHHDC
# How it was run: as §1
# ELF4 = ELF4 (Homo sapiens, UniProt Q99607 1-663); conditions: protein: recombinant; tags: N-terminal GST; dsDNA, one strand shown
# How it was run: as §1
# ELK4 = biological target: T9, ELK4 (Homo sapiens, UniProt P28324-2 1-405); conditions: protein: recombinant; tags: N-terminal GST; dsDNA, one strand shown
# T9 sequence: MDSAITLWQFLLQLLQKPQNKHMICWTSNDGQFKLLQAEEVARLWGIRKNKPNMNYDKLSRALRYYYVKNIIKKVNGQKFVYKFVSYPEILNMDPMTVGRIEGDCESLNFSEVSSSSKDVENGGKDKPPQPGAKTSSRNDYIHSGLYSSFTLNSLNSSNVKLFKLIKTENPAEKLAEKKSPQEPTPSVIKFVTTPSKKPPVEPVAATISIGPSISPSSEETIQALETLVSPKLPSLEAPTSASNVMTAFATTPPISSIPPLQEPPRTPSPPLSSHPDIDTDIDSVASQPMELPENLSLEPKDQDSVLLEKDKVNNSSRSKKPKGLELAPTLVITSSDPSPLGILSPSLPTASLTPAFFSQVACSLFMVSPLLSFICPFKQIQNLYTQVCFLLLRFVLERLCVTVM
# How it was run: as §1
# ETV2 = biological target: T10, ETV2 (Homo sapiens, UniProt O00321 1-342); conditions: protein: recombinant; tags: N-terminal GST; dsDNA, one strand shown
# T10 sequence: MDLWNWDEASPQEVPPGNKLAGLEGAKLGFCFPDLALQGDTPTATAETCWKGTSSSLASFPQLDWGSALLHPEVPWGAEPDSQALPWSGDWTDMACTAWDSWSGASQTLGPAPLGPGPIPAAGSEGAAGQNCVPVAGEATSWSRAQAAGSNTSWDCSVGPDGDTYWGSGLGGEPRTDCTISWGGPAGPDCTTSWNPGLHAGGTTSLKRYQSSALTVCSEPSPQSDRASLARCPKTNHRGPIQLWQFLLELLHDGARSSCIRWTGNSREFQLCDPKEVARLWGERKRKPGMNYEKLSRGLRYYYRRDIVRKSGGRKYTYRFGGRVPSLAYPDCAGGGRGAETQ
# How it was run: as §1
# ELF3 = biological target: T11, ELF3 (Homo sapiens, UniProt P78545 1-371); conditions: protein: recombinant; tags: N-terminal GST; dsDNA, one strand shown
# T11 sequence: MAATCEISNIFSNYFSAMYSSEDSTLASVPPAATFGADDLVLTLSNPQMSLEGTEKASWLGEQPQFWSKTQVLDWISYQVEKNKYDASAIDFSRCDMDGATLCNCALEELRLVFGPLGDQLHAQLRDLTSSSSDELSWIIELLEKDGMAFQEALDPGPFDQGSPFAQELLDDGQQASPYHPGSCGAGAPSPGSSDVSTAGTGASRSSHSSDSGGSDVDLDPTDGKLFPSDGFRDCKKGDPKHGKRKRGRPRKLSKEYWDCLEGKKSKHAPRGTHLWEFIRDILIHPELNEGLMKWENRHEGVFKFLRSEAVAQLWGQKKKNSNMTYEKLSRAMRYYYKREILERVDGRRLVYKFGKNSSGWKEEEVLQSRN
# How it was run: as §1
# CRX = CRX (Homo sapiens, UniProt O43186 1-299); conditions: protein: recombinant; tags: N-terminal GST; dsDNA, one strand shown
# How it was run: as §1
# ETV1 = ETV1 (Homo sapiens, UniProt P50549 1-477); conditions: protein: recombinant; tags: N-terminal GST; dsDNA, one strand shown
# How it was run: as §1
# Sequence of ELF4 (Q99607 whole entry): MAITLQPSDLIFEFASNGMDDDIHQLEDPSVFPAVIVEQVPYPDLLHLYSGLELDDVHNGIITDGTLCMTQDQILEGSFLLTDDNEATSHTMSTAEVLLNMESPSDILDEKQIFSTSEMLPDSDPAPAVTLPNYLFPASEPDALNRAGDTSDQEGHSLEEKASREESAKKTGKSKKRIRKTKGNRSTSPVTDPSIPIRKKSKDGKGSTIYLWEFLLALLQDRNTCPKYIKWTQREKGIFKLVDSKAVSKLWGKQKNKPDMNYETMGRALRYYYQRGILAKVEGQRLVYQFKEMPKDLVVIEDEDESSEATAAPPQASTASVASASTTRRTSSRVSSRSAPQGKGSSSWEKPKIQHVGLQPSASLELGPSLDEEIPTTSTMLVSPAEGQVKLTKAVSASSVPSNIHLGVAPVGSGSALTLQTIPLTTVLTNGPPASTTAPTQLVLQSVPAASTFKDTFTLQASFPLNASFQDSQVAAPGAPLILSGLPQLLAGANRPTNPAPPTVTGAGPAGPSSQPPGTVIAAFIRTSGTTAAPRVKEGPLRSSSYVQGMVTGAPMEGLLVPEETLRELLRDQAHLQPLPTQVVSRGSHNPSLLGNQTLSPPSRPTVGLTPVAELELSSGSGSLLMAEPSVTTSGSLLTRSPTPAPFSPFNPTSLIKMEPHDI
# Sequence of HSF1 (Q00613 whole entry): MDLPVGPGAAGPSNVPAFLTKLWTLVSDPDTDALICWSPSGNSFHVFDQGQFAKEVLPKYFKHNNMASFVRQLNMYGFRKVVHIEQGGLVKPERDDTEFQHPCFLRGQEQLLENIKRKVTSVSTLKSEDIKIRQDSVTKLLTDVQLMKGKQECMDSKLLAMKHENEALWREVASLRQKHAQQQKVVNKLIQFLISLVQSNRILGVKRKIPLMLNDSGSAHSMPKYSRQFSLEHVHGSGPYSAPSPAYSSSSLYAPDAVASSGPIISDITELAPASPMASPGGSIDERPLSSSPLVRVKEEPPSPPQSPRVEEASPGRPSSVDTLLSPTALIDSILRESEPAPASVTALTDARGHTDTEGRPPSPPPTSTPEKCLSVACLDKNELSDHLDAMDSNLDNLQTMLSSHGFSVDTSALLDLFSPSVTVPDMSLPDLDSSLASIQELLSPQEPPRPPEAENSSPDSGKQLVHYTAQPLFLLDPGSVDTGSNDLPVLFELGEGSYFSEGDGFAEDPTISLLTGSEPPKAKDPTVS
# Sequence of ETV1 (P50549 whole entry): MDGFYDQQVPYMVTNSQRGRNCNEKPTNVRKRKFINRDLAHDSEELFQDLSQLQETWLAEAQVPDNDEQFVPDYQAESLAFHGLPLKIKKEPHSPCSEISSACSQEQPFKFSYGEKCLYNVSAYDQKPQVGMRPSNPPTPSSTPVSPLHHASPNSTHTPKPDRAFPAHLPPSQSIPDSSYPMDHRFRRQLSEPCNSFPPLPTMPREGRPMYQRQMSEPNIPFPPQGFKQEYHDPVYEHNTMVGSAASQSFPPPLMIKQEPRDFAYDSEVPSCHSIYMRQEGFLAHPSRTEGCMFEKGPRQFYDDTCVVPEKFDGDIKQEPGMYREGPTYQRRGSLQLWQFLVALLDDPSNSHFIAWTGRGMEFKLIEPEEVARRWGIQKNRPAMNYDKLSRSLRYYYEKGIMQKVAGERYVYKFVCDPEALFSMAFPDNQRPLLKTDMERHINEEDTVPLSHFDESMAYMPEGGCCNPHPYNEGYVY
# Sequence of CRX (O43186 whole entry): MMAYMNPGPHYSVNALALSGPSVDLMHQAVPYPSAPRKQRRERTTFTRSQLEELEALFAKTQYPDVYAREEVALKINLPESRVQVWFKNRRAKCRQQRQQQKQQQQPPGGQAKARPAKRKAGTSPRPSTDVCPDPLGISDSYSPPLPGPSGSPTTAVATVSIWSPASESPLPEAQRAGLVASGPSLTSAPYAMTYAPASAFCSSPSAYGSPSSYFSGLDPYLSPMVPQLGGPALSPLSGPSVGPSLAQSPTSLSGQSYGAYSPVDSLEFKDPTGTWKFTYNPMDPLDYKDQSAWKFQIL
# Sequence of SPIB (Q01892 whole entry): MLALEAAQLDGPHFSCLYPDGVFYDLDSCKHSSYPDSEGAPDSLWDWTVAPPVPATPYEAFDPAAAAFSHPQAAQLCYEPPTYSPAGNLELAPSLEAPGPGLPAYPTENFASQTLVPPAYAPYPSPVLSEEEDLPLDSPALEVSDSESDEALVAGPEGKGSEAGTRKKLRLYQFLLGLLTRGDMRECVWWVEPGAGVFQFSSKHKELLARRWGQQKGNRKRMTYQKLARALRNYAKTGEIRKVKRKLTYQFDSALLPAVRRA
# Sequence of ETV5 (P41161 whole entry): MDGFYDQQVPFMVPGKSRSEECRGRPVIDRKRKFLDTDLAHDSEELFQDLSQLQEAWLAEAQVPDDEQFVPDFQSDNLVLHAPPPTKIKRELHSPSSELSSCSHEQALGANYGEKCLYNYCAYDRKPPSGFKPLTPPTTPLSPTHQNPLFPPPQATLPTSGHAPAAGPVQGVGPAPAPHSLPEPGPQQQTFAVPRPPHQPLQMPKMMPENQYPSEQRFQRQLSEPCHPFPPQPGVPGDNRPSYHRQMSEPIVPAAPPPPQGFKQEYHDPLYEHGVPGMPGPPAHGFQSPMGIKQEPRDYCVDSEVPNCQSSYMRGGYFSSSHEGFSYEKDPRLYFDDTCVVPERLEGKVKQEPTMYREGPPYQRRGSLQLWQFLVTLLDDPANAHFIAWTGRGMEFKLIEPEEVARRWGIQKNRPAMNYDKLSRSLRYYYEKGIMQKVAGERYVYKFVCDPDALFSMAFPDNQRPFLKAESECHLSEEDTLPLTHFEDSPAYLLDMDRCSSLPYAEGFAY
# Sequence of ELF1 (P32519 whole entry): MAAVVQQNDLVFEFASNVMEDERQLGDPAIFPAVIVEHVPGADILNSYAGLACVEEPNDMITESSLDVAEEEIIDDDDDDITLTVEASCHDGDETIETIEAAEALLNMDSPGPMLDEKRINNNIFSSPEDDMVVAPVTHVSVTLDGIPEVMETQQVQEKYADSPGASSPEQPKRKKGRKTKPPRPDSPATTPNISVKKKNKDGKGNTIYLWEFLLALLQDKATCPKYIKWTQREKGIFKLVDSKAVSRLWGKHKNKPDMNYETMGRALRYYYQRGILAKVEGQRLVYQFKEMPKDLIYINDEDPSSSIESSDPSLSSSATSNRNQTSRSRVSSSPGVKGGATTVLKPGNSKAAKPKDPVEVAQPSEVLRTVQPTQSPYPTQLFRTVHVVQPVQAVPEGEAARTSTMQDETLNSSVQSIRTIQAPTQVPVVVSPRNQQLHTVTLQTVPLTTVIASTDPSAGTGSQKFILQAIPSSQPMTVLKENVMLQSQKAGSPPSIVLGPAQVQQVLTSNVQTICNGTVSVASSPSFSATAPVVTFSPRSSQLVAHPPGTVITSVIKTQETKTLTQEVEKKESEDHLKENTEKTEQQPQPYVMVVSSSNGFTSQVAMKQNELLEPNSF
sequence,measurement,setting,value
CTCAGC,binding signal,FLI1,"1.15 fold enrichment (6-mer frequency, TF over GST control)"
same,binding signal,ELK1,"1.22 fold enrichment (6-mer frequency, TF over GST control)"
same,binding signal,GABPA,"1.38 fold enrichment (6-mer frequency, TF over GST control)"
same,binding signal,ERG,"1.24 fold enrichment (6-mer frequency, TF over GST control)"
same,binding signal,ELF1,"1.3 fold enrichment (6-mer frequency, TF over GST control)"
same,binding signal,EHF,"1.28 fold enrichment (6-mer frequency, TF over GST control)"
same,binding signal,SPI1,"1.23 fold enrichment (6-mer frequency, TF over GST control)"
same,binding signal,SPIB,"1.35 fold enrichment (6-mer frequency, TF over GST control)"
same,binding signal,ELK3,"1.12 fold enrichment (6-mer frequency, TF over GST control)"
same,binding signal,FEV,"1.3 fold enrichment (6-mer frequency, TF over GST control)"
same,binding signal,ETV5,"1.11 fold enrichment (6-mer frequency, TF over GST control)"
same,binding signal,HSF1,"1.1 fold enrichment (6-mer frequency, TF over GST control)"
same,binding signal,SPIC,"1.16 fold enrichment (6-mer frequency, TF over GST control)"
same,binding signal,ELF4,"1.27 fold enrichment (6-mer frequency, TF over GST control)"
same,binding signal,ELK4,"1.24 fold enrichment (6-mer frequency, TF over GST control)"
same,binding signal,ETV2,"1.31 fold enrichment (6-mer frequency, TF over GST control)"
same,binding signal,ELF3,"1.2 fold enrichment (6-mer frequency, TF over GST control)"
same,binding signal,CRX,"1.31 fold enrichment (6-mer frequency, TF over GST control)"
same,binding signal,ETV1,"1.28 fold enrichment (6-mer frequency, TF over GST control)"
